We go through 61 compounds from PubChem BioAssay (EPA / NIEHS).

Assay [1] deals with Thyroperoxidase (TPO), gene 54314. As to the kind of experiment: CCTE_Simmons_AUR_rTPO: CCTE's Amplex UltraRed Assay for Thyroperoxidase (TPO) Inhibition, Simmons Lab (AID 2283662).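 Note: potency for loss of signal meaning inhibition of peroxidase activity.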 The method, boiled down:
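Rat thyroid microsomes (5 ug protein) with 25 uM Amplex UltraRed and 300 uM H2O2 in 200 mM phosphate buffer, 30 min at 37C in dark; fluorescence 544/590 nm. Eight concentrations, 5 nM–87.5 uM final, 0.5% DMSO, triplicate biological replicates.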

The nature of assay [2]: CCTE_Simmons_CellTiterGLO_HEK293T: Viability Assessment in CCTE's Assays for Thyroperoxidase (TPO) Inhibition, Simmons Lab (AID 2283665).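 For AC50: cells exposed to compound for 24 h before readout; actives reduce ATP signal below DMSO vehicle meaning cytotoxicity.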 The gist of the method:
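HEK293T, 10 000 cells/well, DMEM + 1% FBS; 8-pt titration 5 nM–87.5 uM [final], 0.5% DMSO; 24 hr, 37C, 5% CO2; CellTiter-Glo luminescence; n=3 biological replicates.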
For orientation: Cellular ATP, detected with luciferase, serves as a proxy for viable cell number.

In assay [3] the target is Luciferin 4-monooxygenase (Photinus pyralis) (UniProt P08659). As to the kind of experiment: CCTE_Simmons_QuantiLum_inhib_2: CCTE's Firefly Luciferase Inhibition Assay, Simmons Lab (AID 2283767). The method, boiled down: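 Luminescence loss relative to DMSO vehicle defines inhibition; detection reagent containing 150 uM D-luciferin and 147 uM dATP (final, pH 7.8) is injected immediately before each read. Enzyme is preincubated with an 8-point titration (5 nM–87.5 uM final) for 30 min at 37C.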
Chain of Luciferin 4-monooxygenase (Photinus pyralis) (P08659 whole entry, looked up): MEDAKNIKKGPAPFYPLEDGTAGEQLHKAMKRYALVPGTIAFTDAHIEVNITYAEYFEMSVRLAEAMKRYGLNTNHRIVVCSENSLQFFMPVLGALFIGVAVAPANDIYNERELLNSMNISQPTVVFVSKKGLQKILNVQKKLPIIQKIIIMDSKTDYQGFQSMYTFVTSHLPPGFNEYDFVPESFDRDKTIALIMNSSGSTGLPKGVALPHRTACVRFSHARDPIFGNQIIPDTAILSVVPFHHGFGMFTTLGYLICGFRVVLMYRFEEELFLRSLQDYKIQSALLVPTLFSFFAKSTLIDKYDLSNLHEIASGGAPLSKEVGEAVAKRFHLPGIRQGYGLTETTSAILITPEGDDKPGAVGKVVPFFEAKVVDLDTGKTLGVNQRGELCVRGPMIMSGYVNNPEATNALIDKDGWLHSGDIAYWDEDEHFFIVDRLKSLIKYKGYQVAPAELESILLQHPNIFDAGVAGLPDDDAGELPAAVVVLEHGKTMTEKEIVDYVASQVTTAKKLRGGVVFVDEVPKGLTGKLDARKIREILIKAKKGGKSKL

Assay [4] can be described thus: ACEA_AR_antagonist_AUC_viability: ACEA Biosciences xCELLigence Real-Time Cell Analysis on Androgen Receptor Antagonism for Viability (AID 2283776).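 Note: hits lower the growth signal relative to DMSO meaning cytotoxicity.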 The gist of the method:
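22Rv1 human prostate cancer cells were seeded on electrode plates, monitored overnight, then exposed to eight 1:4 dilutions from 100 uM final. Impedance-based growth kinetics at 80 h gave an AUC viability endpoint normalized to DMSO.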

Assay [5] in a line: ACEA_ER_AUC_viability: ACEA Biosciences xCELLigence Real-Time Cell Analysis on Estrogen Receptor Agonism for Viability (AID 2283782).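 Note: continuous compound exposure with impedance area under curve over 80 h; hit means loss of impedance signal meaning reduced cell growth or viability.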 The gist of the method:
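T-47D human breast cells in phenol red-free RPMI1640 with 10% charcoal-stripped FBS were dosed with an 8-point 1:4 dilution series from 100 uM top final concentration, in duplicate. Impedance-based growth was followed for 80 h; AUC analysed versus DMSO.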

Assay [6] in a line: ACEA_AR_agonist_AUC_viability: ACEA Biosciences xCELLigence Real-Time Cell Analysis on Androgen Receptor Agonism for Viability (AID 2283775).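 For AC50: viability read 80 hours after compound addition.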 The gist of the method:
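Real-time impedance tracking of 22Rv1 growth, readings every 5 min for 5 h then hourly; area-under-curve viability endpoint at 80 hours, relative to DMSO. Compounds at eight concentrations, 1:4 steps, top 100 uM, n = 2.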

The nature of assay [7]: CCTE_Padilla_ZF_144hpf_TERATOSCORE: (Legacy) CCTE's 144 Hour Post-fertilization zebrafish Assay Teratoscore, Padilla Lab (AID 2283679; active = hit-call score of the fitted dose curve at least 0.9, where 1 is the maximum; inactive = score below 0.9;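 note: zebrafish embryos with chorions exposed by immersion from 6-8 hpf to 5 dpf with daily renewal; teratogenicity score from eye scoring of death hatching and malformations at 144 hpf; higher score means more developmental defects relative to DMSO baseline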). The method, boiled down:
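Larvae scored by eye at 144 hpf for death, hatching and malformations after a day in clean Hanks'. Before that, daily-renewed exposure at 80 uM (0.4% DMSO, 26C) from roughly 6-8 hpf through 5 dpf, 4 embryos per chemical.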

A short description of assay [8]: CEETOX_H295R_MTT_cell_viability: Viability Assessment in the CeeTox HT-H295R MTT Assay (AID 2283718; active = hit-call score of the fitted dose curve at least 0.9, where 1 is the maximum; inactive = score below 0.9). The gist of the method: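 H295R cells prestimulated 48 h with 10 uM forskolin, then exposed 48 h to test chemical (0.1% DMSO final). Viability by MTT (0.5 mg/ml, 4 h, 37 C), absorbance 570/650 nm; percent change versus DMSO, bidirectional fit.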
For a further assay, the target named is AR (gene 367) (UniProt P10275). As to the kind of experiment: ACEA_AR_agonist_80hr: ACEA Biosciences xCELLigence Real-Time Cell Analysis on Androgen Receptor Agonism for Proliferation (AID 2283783).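 Note: hits increase impedance growth signal above DMSO baseline.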 The method, boiled down:
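22Rv1 human prostate cancer cells were seeded after preconditioning in assay medium and monitored overnight, then dosed in an eight-point 1:4 dilution series from 100 uM (≤0.5% DMSO). Impedance-based growth was read at 80 h, gain-of-signal versus DMSO.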

Usually AC50 stands for the concentration at which the activity in the assay is half-maximal.

Structures are written as SMILES. Values joined by “and” are separate entries in the source; they are usually repeats but may differ in a detail not shown here. Identical values can stand only once. Results filed as inconclusive are left out. Active and inactive are the calls of the source. Rule for the calls, unless noted: active = hit-call score of the fitted dose curve at least 0.9, where 1 is the maximum; inconclusive = response in the unintended direction; inactive = score below 0.9.

Chain of AR (gene 367) (P10275 whole entry, looked up): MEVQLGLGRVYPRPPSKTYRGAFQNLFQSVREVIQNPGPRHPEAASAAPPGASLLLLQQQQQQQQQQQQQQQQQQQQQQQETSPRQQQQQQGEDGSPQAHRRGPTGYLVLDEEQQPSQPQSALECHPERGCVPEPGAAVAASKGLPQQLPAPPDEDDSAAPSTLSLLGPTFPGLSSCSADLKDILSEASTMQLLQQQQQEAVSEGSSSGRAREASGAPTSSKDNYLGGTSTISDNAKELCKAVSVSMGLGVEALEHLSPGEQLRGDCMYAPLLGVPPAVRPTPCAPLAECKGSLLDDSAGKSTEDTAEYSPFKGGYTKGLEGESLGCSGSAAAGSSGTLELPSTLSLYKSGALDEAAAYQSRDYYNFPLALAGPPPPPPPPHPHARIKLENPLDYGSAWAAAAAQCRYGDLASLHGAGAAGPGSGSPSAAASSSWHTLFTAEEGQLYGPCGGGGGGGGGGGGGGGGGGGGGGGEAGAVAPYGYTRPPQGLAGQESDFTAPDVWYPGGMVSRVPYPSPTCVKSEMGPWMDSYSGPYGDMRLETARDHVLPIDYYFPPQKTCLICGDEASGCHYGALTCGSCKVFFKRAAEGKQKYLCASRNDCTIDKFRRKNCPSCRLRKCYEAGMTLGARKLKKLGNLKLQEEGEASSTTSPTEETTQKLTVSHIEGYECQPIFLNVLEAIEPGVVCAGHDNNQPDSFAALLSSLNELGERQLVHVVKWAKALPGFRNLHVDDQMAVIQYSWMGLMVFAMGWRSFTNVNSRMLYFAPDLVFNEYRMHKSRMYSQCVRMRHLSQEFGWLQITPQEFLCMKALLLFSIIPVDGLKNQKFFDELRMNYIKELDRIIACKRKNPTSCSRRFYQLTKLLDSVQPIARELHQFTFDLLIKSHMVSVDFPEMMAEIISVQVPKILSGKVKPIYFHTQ

`CC(C)(C)c1ccc(N)cc1`: the half-maximal activity concentration (AC50) in assay [1] was 0.106 µM (active). Further, the compound was classed as inactive in [2], in assay [3], in assay [4] and in [5].
Take `C1CN(SSN2CCOCC2)CCO1`: the values for the half-maximal activity concentration (AC50) in assay [1], in [2] and in assay [5] were 4.25 µM (active), 88.9 µM (active) and 82.4 µM (active), respectively. For the same compound, the result in assay [3] and in assay [6] was inactive.
Take `COCc1c(C(C)C)nc(C(C)C)c(/C=C/[C@@H](O)C[C@@H](O)CC(=O)O)c1-c1ccc(F)cc1`: the AC50 in assay [7] was 78.1 nM (active) and 159 nM (active). For the same compound, the compound was classed as inactive in assay [8].
On to `C=COCCCC`, for which the call in assay [8] and in assay [5] was inactive.
For the compound `NC(=O)c1ccccc1O`, the call in assay [6] and in [5] was inactive.
For `C=C[Si](C)(C)O[Si](C)(C)C=C`, the result in assay [6], in [4] and in assay [5] was inactive.
With `CCCCCCC1(C)CCC(=O)O1` (stereo not drawn), the AC50 in assay [6] is 1.1 µM (active). The call in assay [4] and in assay [5] was inactive.
For the compound `CCOC(=O)CC`, the compound was classed as inactive in assay [6], in [4] and in assay [5].
In the case of `CCO[Si](C)(OCC)OCC`, the result in assay [6], in assay [4] and in [5] was inactive.
For `CCCCCCCC/C=C\CCCCCCCC(=O)OCCO`, the result in assay [6] was inactive. In addition, the AC50 in [5] is 4.96 µM (active).
Regarding `CCCCC(CC)CCC(CC(C)C)OS(=O)(=O)O` (stereo not drawn), in [6], the AC50 was 4.29 µM (active). Moreover, the outcome in [4] and in [5] was inactive.
With `O=C(OCC1CCC2OC2C1)C1CCC2OC2C1` (stereo not drawn), the AC50 in [6] is 9.05 µM (active). For the same compound, the call in [5] was inactive.
Turning to `CCCCCCCCO[C@@H]1O[C@H](CO)[C@@H](O)[C@H](O)[C@H]1O`, the compound was classed as inactive in assay [6], in assay [4] and in assay [5].
Take `NC(=O)N=NC(N)=O`: the compound was classed as inactive in [6] and in assay [5]. The concentration at half-maximal activity (AC50) in [4] was 4.59 µM (active).
As for `C=CC(=O)NC(C)(C)CS(=O)(=O)O`, in [6], the outcome was inactive. Besides, in assay [5], the AC50 is 11.2 µM (active).
`CCCCOCCOC(=O)COc1nc(Cl)c(Cl)cc1Cl`: the result in assay [6] and in assay [5] was inactive.
`O=C(C(Cl)Cl)N1CCOC12CCCCC2`: the half-maximal activity concentration (AC50) in assay [6] is 9.81 µM (active); in [4], 11 µM (active); in assay [5] it was 14.5 µM (active).
As for `O=C(O)CCCC[C@@H]1SC[C@@H]2NC(=O)N[C@@H]21`, the result in assay [6], in assay [4] and in assay [5] was inactive.
Turning to `C=C1C2CCC(C2)C1(C)C` (stereo not drawn), the outcome in assay [6] and in [5] was inactive.
Regarding `CC(=O)OC(C)C`, the result in [6], in assay [4] and in assay [5] was inactive.
On to `CCCCCCCC/C=C\CCCCCCCC(=O)O`, for which the outcome in assay [6] and in assay [4] was inactive. In addition, the AC50 in assay [5] was 50 µM (active).
Take `CCCCCCCCCCOS(=O)(=O)O`: the result in [4] and in assay [5] was inactive.
As to `CCCCCCCOC(=O)CCC`, the compound was classed as inactive in assay [6], in assay [4] and in assay [5].
For the compound `Cc1ccc(C(C)(C)C)cc1`, the outcome in [6] and in [5] was inactive.
Turning to `CC(C)(C)c1ccc(OC(=O)c2ccccc2O)cc1`, the concentration at half-maximal activity (AC50) in [6] is 0.106 µM (active); in assay [4], 0.0777 µM (active); in assay [5], 66.2 µM (active).
Take `CC=C1CC2C=CC1C2` (stereo not drawn): the call in assay [6], in assay [4] and in assay [5] was inactive.
For the compound `CC(=O)[C@H]1[C@H](C#N)C[C@H]2[C@@H]3CC=C4C[C@@H](O)CC[C@]4(C)[C@H]3CC[C@@]21C`, the compound was classed as inactive in assay [4] and in assay [5].
Regarding `CC(C)=CCC[C@H](C)CCO`, the result in [6], in assay [4] and in assay [5] was inactive.
For the compound `OC1CCCCCCCCCCC1`, the result in assay [6], in assay [4] and in assay [5] was inactive.
`CCCc1ccc(OC)cc1`: the compound was classed as inactive (in [6]; in assay [4]; in assay [5]; with AR (gene 367)).
Turning to `O=C1C(N(CO)C(=O)NCO)N(CO)C(=O)N1CO` (stereo not drawn), the result in [6] and in assay [5] was inactive.
Consider `Cc1cc(C)c(C(=O)O)c(C)c1`, for which the outcome in assay [6], in assay [4] and in assay [5] was inactive.
For the compound `c1c[nH]cn1`, the compound was classed as inactive in assay [6], in assay [4] and in [5].
As to `CCCCCc1ccc(Cl)cc1`, the outcome in [4] and in assay [5] was inactive.
For the compound `O=c1cc(-c2ccccc2)oc2ccccc12`, the compound was called inactive in assay [6] and in assay [4].
With `CC1=NN(c2cc(S(=O)(=O)O)ccc2Cl)C(=O)C1N=Nc1ccccc1` (stereo not drawn), the compound was classed as inactive in [6], in assay [4] and in assay [5].
In the case of `O=C(c1ccccc1)C1CCC1`, the result in assay [6] and in [5] was inactive. The concentration at half-maximal activity (AC50) in assay [4] was 0.391 µM (active).
As to `CC(C)c1ccc2c(C(C)C)cc(C(C)C)c(S(=O)(=O)O)c2c1`, the compound was classed as inactive (in assay [6]; in assay [5]; with AR (gene 367)).
Take `OC1CCCC1`: the compound was called inactive in [6] and in [5]. Moreover, in [4], the AC50 is 0.475 µM (active).
Turning to `Cn1c([N+](=O)[O-])cnc1COC(N)=O`, the call in assay [4] and in assay [5] was inactive.
With `CC1=CC[C@H]2C[C@@H]1C2(C)C`, the compound was classed as inactive in assay [6], in assay [4] and in [5].
Regarding `CCN(Cc1cccc(S(=O)(=O)O)c1)c1ccc(C(=C2C=CC(=[N+](CC)Cc3cccc(S(=O)(=O)[O-])c3)C=C2)c2ccccc2)cc1`, the call in [5] was inactive.
As for `CNC(=S)N(C)C`, the outcome in [5] was inactive.
Take `C=CC(=O)OCCOC(=O)C=C`: the half-maximal activity concentration (AC50) in assay [5] was 32.3 µM (active).
On to `CC1OC1C1CCC2(C)OC2C1` (stereo not drawn), for which, in assay [5], the compound was called inactive.
For the compound `CC=CCO`, the compound was called inactive in assay [5].
`CC[C@H]1OC(=O)[C@H](C)[C@@H](O[C@H]2C[C@@](C)(OC)[C@@H](O)[C@H](C)O2)[C@H](C)[C@@H](O[C@@H]2O[C@H](C)C[C@H](N(C)C)[C@H]2O)[C@](C)(O)C[C@@H](C)C(=NOCOCCOC)[C@H](C)[C@@H](O)[C@]1(C)O`: the compound was classed as inactive in assay [5].
The same measure, in the same setting: the result for `C=CC(C)(CCC=C(C)C)OC(=O)C(C)C` (stereo not drawn) reads “inactive”.
Turning to `C=C(C)[C@@H]1CCC2=CCC[C@@H](C)[C@]2(C)C1`, the concentration at half-maximal activity (AC50) in assay [5] was 77.6 µM (active).
With `CCCCCCCCCCOC(C)=O`, the compound was classed as inactive in assay [5].
Consider `CCc1nccnc1C`, for which the call in assay [5] was inactive.
In the case of `Cc1ccc2oc(=O)ccc2c1`, in assay [5], the compound was classed as inactive.
Same read-out and setting: the result for `CC(C)=CCC/C(C)=C\C#N` reads “inactive”; that for `O=Nc1ccc(O)cc1`, “inactive”.
Turning to `O=[N+]([O-])C1(Br)COCOC1`, the half-maximal activity concentration (AC50) in assay [5] is 8.14 µM (active).
For `O=CN1CCCCC1`, the call in [5] was inactive.
On to `CCC(CC)C(=O)O`, for which the call in [5] was inactive.
With `NC(=O)NNC(N)=O`, the result in assay [5] was inactive.
On to `C=C(C)CCO`, for which the half-maximal activity concentration (AC50) in assay [5] is 65.9 µM (active).
Turning to `Cc1ccc(OC(=O)CC(C)C)cc1`, in [5], the AC50 was 73.8 µM (active).
As to `CC(C)(C)C1CCCCC1=O` (stereo not drawn), in [5], the half-maximal activity concentration (AC50) is 24.8 µM (active).
